Hits are enriched below; roughly 2.4% of the tested compounds scored in any of these assays.
CHRM1 agonist: agonists of human M1 muscarinic receptor. CHO-K1 hM1, Fluo-8 calcium fluorescence, agonist mode; 0% DMSO, 100% acetylcholine EC100. activation, % at 3 µM. 360,000 compounds, 0.33% hits;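 active = activation above the run's mean compound activation plus 3 SD, cut at about 16% in these data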;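 also: peak over basal fluorescence ratio within a 140 s kinetic read after compound addition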
Target sequence (P11229 whole entry, looked up): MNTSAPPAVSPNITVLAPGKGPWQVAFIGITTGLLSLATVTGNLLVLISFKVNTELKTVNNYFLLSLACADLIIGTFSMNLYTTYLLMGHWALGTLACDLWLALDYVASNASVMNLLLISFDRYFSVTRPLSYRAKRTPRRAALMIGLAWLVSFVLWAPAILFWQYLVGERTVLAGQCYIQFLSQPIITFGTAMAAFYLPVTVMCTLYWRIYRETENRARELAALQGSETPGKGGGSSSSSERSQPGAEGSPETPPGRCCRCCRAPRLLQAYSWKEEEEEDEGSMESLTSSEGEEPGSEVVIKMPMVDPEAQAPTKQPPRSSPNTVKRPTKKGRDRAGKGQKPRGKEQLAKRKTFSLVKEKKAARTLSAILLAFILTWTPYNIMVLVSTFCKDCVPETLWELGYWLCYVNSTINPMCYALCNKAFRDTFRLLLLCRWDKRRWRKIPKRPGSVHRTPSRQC
CHO-K1 Ca antag: counter-screen for M1 antagonists: effect in parental CHO-K1 cells; ATP-induced calcium, Fluo-8 fluorescence; AID 602250; 360,000 compounds, 0.6% hits; inhibition, % at 3 µM;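 active = inhibition above a per-plate cutoff, the plate's mean sample inhibition plus 3 SD, cut at about 24% in these data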;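 also: 0% = DMSO plus EC80 ATP and 100% = DMSO alone without ATP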
M1 PAM: positive allosteric modulators of human M1 muscarinic receptor; CHO-K1 hM1, Fluo-8 calcium fluorescence, ACh EC20; 0% = ACh EC20, 100% = maximal ACh; activation, % at 3 µM; 360,000 compounds, 0.088% hits; AID 588819; in the data active = activation above about 19%, passing the limit was not always enough
CHO-K1 Ca PAM: nonselective activator or artifact in parental CHO-K1 calcium assay | ATP EC20, Fluo-8 calcium fluorescence; 0% at ATP EC20, 100% at ATP max | activation, % at 3 µM | 360,000 compounds, 0.02% hits | AID 602247;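 active = activation above the run cutoff, the mean activation of all test compounds plus 3 SD, cut at about 40% in these data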;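 also: peak over basal fluorescence ratio in a 140 s read after ATP addition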
M1 ag parental: M1 agonist counterscreen hit in parental CHO-K1 cells | activation, % at 3 µM | Fluo-8 calcium fluorescence; scaled to maximal ATP response, vehicle zero | 360,000 compounds, 0.48% hits | AID 602248; in the data active = activation above about 15%;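 also: untransfected CHO-K1 host cells lacking M1 receptor as counterscreen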
CHRM1 antagonist: antagonists of human M1 muscarinic receptor. 360,000 compounds, 1.3% hits. CHO-K1 hM1, Fluo-8 calcium fluorescence, ACh EC80 antagonist. inhibition, % at 3 µM;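 active = percent inhibition above its own plate's cutoff, namely the mean of that plate's compound wells plus 3 SD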;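 also: peak over basal fluorescence ratio during 140 s after agonist addition; 0% = ACh EC80 plus DMSO and 100% = DMSO alone without agonist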
* marks the source's active call; other numbers are inactive results; . = not tested or not shown.

SMILES | CHRM1 agonist | CHO-K1 Ca antag | M1 PAM | CHO-K1 Ca PAM | M1 ag parental | CHRM1 antagonist
O=C(CSc1nnc(NC2CCCCC2)s1)Nc1ccc2c(c1)C(=O)c1ccccc1C2=O | 3 | -3 | 9 | 0 | 0 | 1
COc1ccc(C(C(=O)NC2CCCC2)N(C(=O)c2ccoc2C)c2ccc(C)c(C)c2)cc1 (stereo unspecified) | -10 | 25* | -6 | -14 | -1 | 8
Cc1cccc(OC(C)C(=O)OCC(=O)Nc2sccc2C(N)=O)c1 (stereo unspecified) | 3 | 12 | -14 | -10 | 16* | 26
Cn1c(SCCN2CCCC2)nnc1C1CCN(S(=O)(=O)c2cccc(F)c2)CC1 | -11 | -13 | -31 | 10 | 2 | 63*
COc1cc(CC(=O)N(CC(C)C)C2CCS(=O)(=O)C2)cc(OC)c1OC (stereo unspecified) | -2 | -7 | 7 | 14 | 0 | -4
CCC(C)N1CCNCC1 (stereo unspecified) | -7 | 25* | 5 | -14 | 0 | -9
CCOC(=O)N1CCC(NC(=O)c2ccc(Cl)cc2)CC1 | -1 | -1 | 5 | 2 | 0 | -4
CCC1CCCCN1C(=O)CSc1nnc(N)s1 (stereo unspecified) | -3 | -10 | 1 | 8 | 1 | -2
O=C(CN1CCN(C(=O)CNC(=O)c2ccc3c(c2)OCO3)CC1)Nc1cccc(F)c1 | -1 | -9 | 11 | 17 | 0 | -11
C=CCC[C@@H](Cc1ccc(F)cc1)C(=O)OC[C@H](Cc1c[nH]c2ccccc12)NC(=O)[C@@H](CC=C)CC(=O)NCCO | 1 | 8 | 5 | 2 | 18* | 1
COc1ccccc1-c1cc(NC=O)c2ncc(-c3ccc(S(C)(=O)=O)cc3)n2c1 | -1 | -2 | -4 | 17 | 6 | 7
Cc1ccccc1CCNC(=O)c1ccc(Cl)c(S(=O)(=O)N2CC(C)OC(C)C2)c1 (stereo unspecified) | -3 | -6 | -11 | 2 | 9 | 9
Nc1ncnc2c1ncn2[C@@H]1O[C@H](CNCc2ccc(OCC(=O)Nc3nccs3)cc2)[C@@H](O)[C@H]1O | -6 | -3 | 12 | -7 | 0 | -18
CSc1ccccc1OCc1cc(C(=O)N2CCSCC2)no1 | -3 | -5 | 6 | 5 | 1 | 2
COCCN(C(=O)CSc1nnc(-c2ccco2)n1C)c1c(N)n(CC(C)C)c(=O)[nH]c1=O | 0 | -18 | 20 | 22 | -1 | -14
CSc1ccc(CN2CCC(C)(Oc3ccc4ccccc4c3)C2)cc1 (stereo unspecified) | -6 | 0 | 1 | -4 | 0 | -8
CCOC(=O)/C(=C\C=C1/Sc2cc(OCC)c(OCC)cc2N1CC)C(C)=O | 44* | 18 | -15 | -2 | 38* | 24
CCN(C[C@H]1N[C@@](CC)(C(=O)OC)[C@H]2C(=O)N(C)C(=O)[C@@H]12)S(=O)(=O)c1ccccc1 | 0 | -9 | 0 | -4 | 0 | 0
O=C(Cn1cccc1C(=O)c1ccccc1)NCc1ccc2c(c1)OCO2 | -3 | 53* | 7 | 2 | -1 | -10
COC(=O)[C@@]1(Cc2ccc(F)cc2)[C@H]2c3cc(C(=O)N4CCCC4)n(C)c3C[C@H]2CN1C(=O)c1ccccc1 | . | -12 | . | 19 | 2 | .
CCCc1cc(NCc2ccccn2)n2c(nc3ccccc32)c1C#N | -6 | -4 | -4 | 13 | 15* | 2
O=C(Nc1nc2ccc(F)cc2s1)C1CCN(S(=O)(=O)c2cc([N+](=O)[O-])ccc2Cl)CC1 | -9 | 32* | -22 | 2 | 7 | 32*
Cc1[nH]c2ccccc2c1/C=N\NC(=O)c1ccco1 | 1 | 2 | 24* | 6 | 1 | -20
CCn1c2c(c(=N)c3c1CCC3)CCCC2 | -7 | -7 | 2 | 22 | 1 | -15
CCCCCC(O)(CCN1CCCCC1)c1ccc(OCC)cc1 (stereo unspecified) | -14 | 2 | -32 | -4 | 1 | 99*
CC[N+](C)(C)CC/C=C1/c2ccccc2Sc2ccc(Cl)cc21 | -6 | 0 | -24 | -6 | 1 | 100*
